Screening results (PubChem)
Only some compounds are listed: those with a hit (about 8% of all), similar ones and a draw of the others.
SARS PLP yeast: qHTS of Yeast-based Assay for SARS-CoV PLP; Potency, µM (highest dose often 32.9 µM), usual class: activators; AID 485353, 2010; S. cerevisiae expressing SARS-CoV PLpro, growth rescue; hit rate 0.19% among 330,000; calls by dose curve; also: nearly all actives have a fitted effect of over 55% in size
LASV entry inh: qHTS for Inhibitors of binding or entry into cells for Lassa Virus | Potency, µM (titrated, usually from 37.9 µM), usual class: inhibitors | Lassa virus pseudotype entry inhibition, cell reporter | hit rate 1.2% among 300,000 | AID 540256, 2011; calls by dose curve; tested in HEK293 cells; also: nearly all actives have a fitted effect of over 50% in size
FMDV inh: High Throughput Screening for Foot and Mouth Disease Virus Antivirals; FMDV antiviral cell-based qHTS; Potency, µM (series often up to 57.9 µM), most hits filed as inhibitors; hit rate 1.2% among 410,000; calls by dose curve; tested in HEK293T cells; also: read-out not given here; nearly all actives have a fitted effect of over 45% in size
HCV inhibitor: qHTS Assay for Inhibitors of Hepatitis C Virus (HCV). Huh7.5.1 HCVcc-Cre infection, luciferase reporter, 44 h. Potency, µM (series often up to 41.8 µM), hits mostly inhibitors. hit rate 3.4% among 340,000; active = well fitted inhibition curve with a large enough effect; inconclusive = small, poorly fitted or top-dose-only effect, or another doubt; inactive = no such curve, though single readings can be large or run the other way
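Antiviral activity was scored by luciferase reporter output from cells infected with HCVcc-Cre (~0.5 moi) in presence of compound, 44 h infection period, cells seeded 1,000/well 4 h prior.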
Marburg entry inh: qHTS for inhibitors of binding or entry into cells for Marburg Virus; Marburg virus pseudotyped entry inhibition, cell reporter; Potency, µM (top dose mostly 37.8 µM), actives largely listed as inhibitors; hit rate 1.8% among 300,000; AID 540276, 2011; calls by dose curve; tested in HEK293 cells
HCMV inh: qHTS Assay for inhibitors of the human cytomegalovirus (HCMV) | AID 1259415, 2018 | activity change, negative = inhibition, % at 57.5 µM | hit rate 4.5% among 410,000 | HFF cells, HCMV-luciferase reporter, 72 h; hits give low values; in the data active = activity change below about -60%; inconclusive = no clear call, values can overlap the other calls; inactive = above about -39%
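Two-dose cell screen: HFF monolayers treated with compounds and infected with luciferase-expressing HCMV at 1 PFU/cell, 72 h at 37C, then lysed for luciferase measurement.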
Each line names hits and unclear results; the compound was inactive in the other large screens; ! = repeats disagree.

Cc1ccc(C)c(Nc2ccc3nonc3c2[N+](=O)[O-])c1	HCMV inh -87 (no result: LASV entry inh, Marburg entry inh)
Cc1cc2oc(C(=O)Nc3ccc(S(=O)(=O)N(C)c4ccccc4)cc3)cc(=O)c2cc1C	LASV entry inh inconclusive, Marburg entry inh inconclusive (no result: SARS PLP yeast, HCV inhibitor)
CCOC(=O)c1c(S(=O)(=O)N2CCC(C(=O)Nc3cccc(C#N)c3)CC2)c(C)n(C)c1C	none (no result: SARS PLP yeast, HCV inhibitor, Marburg entry inh)
Cc1ccc(-n2cccc2C(=S)N=P(N(C)C)(N(C)C)N(C)C)cc1	LASV entry inh inconclusive, FMDV inh inconclusive, HCV inhibitor inconclusive, Marburg entry inh inconclusive, HCMV inh -80
Cc1cc(NC(=O)c2cccnc2)cc(-c2nc3cc(Cl)ccc3o2)c1O	none (no result: SARS PLP yeast, HCV inhibitor)
C[C@@H]1CC[C@H]2C(=O)N3[C@@H](CC[C@@H](C)[C@@H]3c3ccc(-c4ccco4)cc3)C(=O)N2[C@@H]1c1ccc(-c2ccco2)cc1	LASV entry inh inconclusive (no result: SARS PLP yeast, FMDV inh, HCV inhibitor, HCMV inh)
COc1ccc(NC(=O)N2CCN(c3cccc(C(F)(F)F)c3)CC2)cc1	FMDV inh inconclusive, HCV inhibitor inconclusive, Marburg entry inh inconclusive
CCNC(=O)C1CCN(Cc2cc3ccccc3n2Cc2ccc(C)cc2)CC1	none (no result: SARS PLP yeast, HCV inhibitor, Marburg entry inh)
CC1Cc2ccccc2N1S(=O)(=O)c1cccc(C(=O)N2CCCCC2)c1 (stereo unspecified)	Marburg entry inh inconclusive
CCOC(=O)[C@H](CCc1ccccc1)N[C@@H](C)C(=O)N1[C@H](C(=O)O)C[C@H]2CCCC[C@@H]21	none (no result: SARS PLP yeast, HCV inhibitor, HCMV inh)
Cc1c(CN2CCOc3c(cc(-c4ncc(C(F)(F)F)cc4Cl)cc3OCC3CCCO3)C2)cnn1C (stereo unspecified)	none (no result: SARS PLP yeast, LASV entry inh, HCV inhibitor, Marburg entry inh, HCMV inh)
CC1CN(S(=O)(=O)c2cc(C(=O)NCCCN3CCCC3=O)ccc2Cl)CC(C)O1 (stereo unspecified)	FMDV inh inconclusive, Marburg entry inh 2.2µM
CN(C)c1ccc(-c2ccnc3c2CC(C)(C(=O)Nc2cccc(OC(F)(F)F)c2)O3)cc1 (stereo unspecified)	none (no result: SARS PLP yeast, LASV entry inh, HCV inhibitor, Marburg entry inh)
O=C(c1ccc(Cl)c(S(=O)(=O)N2CCCCC2)c1)N1CCN(Cc2ccccc2)CC1	LASV entry inh inconclusive, HCV inhibitor inconclusive, HCMV inh -61
C=CCn1c(CCNC(=O)c2ccc(Cl)c(Cl)c2)nnc1SCCOc1ccc(OC)cc1	FMDV inh 28µM, HCV inhibitor 10µM, Marburg entry inh inconclusive
O=C(Nc1sc2c(c1C(=O)O)CCCCC2)c1ccco1	LASV entry inh inconclusive, Marburg entry inh inconclusive
O=C(NC1CC2CCC(C1)N2Cc1ccccc1)c1cccc(F)c1 (stereo unspecified)	none (no result: LASV entry inh, Marburg entry inh)
O=C(Nc1ccc(Cl)c(S(=O)(=O)N2CCCCC2)c1)c1cccnc1	HCV inhibitor 14µM (no result: LASV entry inh, Marburg entry inh)
CCOCCCNC(=O)Cn1ncc2c([nH]c3ccc(C)cc32)c1=O	LASV entry inh inconclusive (no result: SARS PLP yeast, HCV inhibitor, Marburg entry inh)
CCN(Cc1cnn(C)c1)C(=O)c1cc(COc2ccc3c(c2)CCCC3)on1	HCV inhibitor 22µM (no result: LASV entry inh, Marburg entry inh)
CC[N+](CC)(CCNC(=O)C(=O)NCC[N+](CC)(CC)Cc1ccccc1Cl)Cc1ccccc1Cl	none (no result: SARS PLP yeast, LASV entry inh, HCV inhibitor, Marburg entry inh, HCMV inh)
COc1ccc(OC)c(C2c3c(-c4ccc(Br)cc4)n[nH]c3C(=O)N2c2ccc(Cl)cc2)c1 (stereo unspecified)	LASV entry inh inconclusive, Marburg entry inh inconclusive, HCMV inh -105 (no result: SARS PLP yeast, HCV inhibitor)
O=C1/C(=C\c2ccccc2)CN(C(=O)CCN2CCCCC2)C/C1=C/c1ccccc1	LASV entry inh inconclusive, FMDV inh 7.9µM, HCV inhibitor inconclusive, Marburg entry inh 1µM, HCMV inh -100 (no result: SARS PLP yeast)
CN(CC(=O)Nc1ccc(F)cc1)C(=O)c1ccc(OCc2ccccc2)cc1	none
C/C(=N\NC(=O)Cn1cc([N+](=O)[O-])cn1)c1ccc(O)cc1	none (no result: LASV entry inh, Marburg entry inh)
O=C(c1cccs1)c1ccccc1Cc1cccs1	none (no result: SARS PLP yeast)
C/C(N)=C(/C#N)C(=O)CSc1nc2cc(Cl)ccc2c(=O)n1Cc1ccco1	LASV entry inh inconclusive, HCV inhibitor 14µM, HCMV inh inconclusive
C[C@H]1CN=C(N(C)C)N1CCc1ccc(F)cc1	none (no result: LASV entry inh, Marburg entry inh)
Cc1cc(=O)n2c3ccccc3n(CC(O)CN3CCN(Cc4ccccc4)CC3)c2c1C#N (stereo unspecified)	HCV inhibitor inconclusive, HCMV inh -68 (no result: LASV entry inh, Marburg entry inh)
COc1cccc(NC(=O)c2ccc(S(=O)(=O)NCc3cccnc3)cc2)c1	LASV entry inh inconclusive, HCV inhibitor 10µM, HCMV inh -61
COc1cc(/C=N/NC(=O)c2[nH]nc3c2CCc2ccccc2-3)ccc1O	none
CCOC(=O)c1cccc(NS(=O)(=O)c2ccc(NC(C)=O)cc2)c1	HCMV inh -88
CC(C)(C)OC(=O)NCc1ccc(CNC(=O)c2nc[nH]c2C(=O)N2CCN(c3ccccc3)CC2)cc1	FMDV inh 20µM, HCV inhibitor inconclusive (no result: LASV entry inh, Marburg entry inh)
Cc1ccc2cc(CN(Cc3ccc4c(c3)OCO4)Cc3nnnn3Cc3ccco3)c(=O)[nH]c2c1	LASV entry inh inconclusive, HCV inhibitor 16µM!, Marburg entry inh inconclusive, HCMV inh inconclusive
COc1ccc(-c2cc3ccccc3n2CC(O)CN2CCCCC2)cc1 (stereo unspecified)	HCMV inh -81 (no result: LASV entry inh, Marburg entry inh)
COc1ccc(-c2cc(-c3ccccc3)nc(N3CCCC3)n2)cc1OC	HCV inhibitor 3.5µM
CC(=O)OCCNc1cc(Sc2nc3ccccc3[nH]2)c2nonc2c1[N+](=O)[O-]	FMDV inh 35µM, HCV inhibitor inconclusive
NC(=O)c1c(-c2ccc(Cl)cc2Cl)csc1NC(=O)Cc1ccccc1	FMDV inh inconclusive, HCV inhibitor inconclusive, Marburg entry inh inconclusive, HCMV inh -65
CC(C)(C)OC(=O)NCc1ccc(CNC(=O)c2nc[nH]c2C(=O)N2CCc3ccccc3C2)cc1	FMDV inh 40µM, HCV inhibitor inconclusive (no result: LASV entry inh, Marburg entry inh)
COc1cc(C2C(C#N)=C(C)NC3=C2C(=O)CC(C)(C)C3)cc(OC)c1O (stereo unspecified)	HCMV inh -61
Cc1ccc(C(=O)N/C(=C\c2ccc(-c3cc(Cl)ccc3Cl)o2)C(=O)NCc2cccnc2)cc1	LASV entry inh 11µM, HCV inhibitor 10µM, Marburg entry inh inconclusive
O=C(NC1CCCCCC1)c1c2c(nc3ccccc13)CCN(Cc1ccccc1)C2	HCV inhibitor inconclusive, Marburg entry inh inconclusive
O=C(C1CCCN(S(=O)(=O)c2cccc3nsnc23)C1)N1CCc2ccccc21 (stereo unspecified)	FMDV inh 25µM, HCV inhibitor inconclusive
Cn1cc(CNC(=O)c2cc(COc3ccc4c(c3)CCCC4)on2)cn1	none
COc1ccc(OCC(O)CN2CCC(CN3C(=O)c4cccc5cccc(c45)C3=O)CC2)cc1 (stereo unspecified)	LASV entry inh inconclusive, HCV inhibitor inconclusive, Marburg entry inh 4.5µM
COC(=O)C1=CN(c2cccc(C)c2)C=C(C(=O)OC)C1c1cc(OC)c(O)c([N+](=O)[O-])c1	LASV entry inh 4.1µM, Marburg entry inh inconclusive
CN1C2CCC1/C(=C/c1cccn1C)C(=O)/C2=C\c1cccn1C	FMDV inh inconclusive, HCV inhibitor inconclusive, Marburg entry inh inconclusive, HCMV inh inconclusive
